PubChem BioAssay AID598 (SRMLSC, 2007)
The campaign covered roughly 85,000 compounds. About 5,100 (6%) were called active.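 How the source made its calls: active means viability at or below 40%; inactive means viability above 40%.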 Only a selection was taken, and actives are over-represented in it overall.

Assay: proliferation blockers of H69AR lung cancer cells, primary screen, cell-based, human, 86K library (AID 598);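 further: multidrug resistant small cell line overexpressing MRP-1 efflux transporter; 100% = mean luminescence of untreated control wells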
Conditions: H69AR lung tumor viability, ATP luminescence, 72 h; at 10 µM; active compounds read low

Structure (SMILES)	viability
Cc1ccc(S(=O)(=O)N2CC(=O)Nc3ccccc32)cc1C	102% (inactive)
Cc1cc(C)c(S(=O)(=O)N2C=CC(C(F)(F)F)=NCC2)c(C)c1	109% (inactive)
O=C(Cn1c(-c2cscn2)nc2ccccc21)Nc1ccc(Cl)cc1	72.9% (inactive)
O=C(CSc1nnc(-c2cccnc2)n1CCc1ccccc1)NCc1ccccc1	89.6% (inactive)
O=C(COC(=O)c1n[nH]c2ccccc12)NCc1ccccc1	96.7% (inactive)
CC(C)Cc1nc(N2CCOCC2)c(C#N)c2c1CCC2	89.6% (inactive)
O=C1Nc2c(Br)cc(Br)cc2C1(O)N1CCOCC1 (centres undefined)	31.2% (active)
O=C(OCc1ccccc1F)c1ccc2c(c1)OCCO2	91.2% (inactive)
C/C(=N\NC(=O)c1nc(C)cc(C)n1)c1ccccc1	99.7% (inactive)
COC(=O)C1=C(C)N=C2SC(C)C(=O)N2C1/C=C/c1ccccc1 (centres undefined)	85.8% (inactive)
COc1ccc(NC(=O)C(CC(C)C)NS(=O)(=O)c2ccc3c(c2)CCN3C(C)=O)cc1OC (centres undefined)	90.6% (inactive)
CC1=CC(C)(C)NC(=S)N1c1ccccc1	98.5% (inactive)
COC(=O)c1c(C)c(C)nc(N)c1C#N	98.1% (inactive)
CCN(CC)C(=O)CSc1ncnc2c1cnn2-c1ccccc1	86.5% (inactive)
Cc1cccc2c1N(CC(=O)OC(C)C)C(=O)C2=O	71.7% (inactive)
CCOC(=O)c1c(C)oc2cc(Br)c(OCC(N)=O)cc12	80.2% (inactive)
Cc1ccc(/C=N/NC(=O)Cn2nc(C)c(Br)c2C)o1	102% (inactive)
CCC(=O)Nc1ccc(C(=O)Nc2cccc(OC)c2)cc1	64.6% (inactive)
COc1ccc(CCNS(=O)(=O)c2ccc(Cl)s2)cc1OC	93% (inactive)
CCOC(=O)C(=O)Nc1nc(-c2ccccc2)c(CC)s1	103% (inactive)
Cc1cc(=O)oc2cc(OCC3CC(c4ccccc4Cl)=NO3)ccc12 (centres undefined)	27.1% (active)
Cc1ccc(S(=O)(=O)NC(=O)COc2ccccc2C)cc1	97.9% (inactive)
CCn1c(SCC(=O)Nc2cccc(F)c2)nnc1-c1cc2cc(Br)ccc2o1	34.7% (active)
COc1ccccc1NC1=NC(c2ccc(Cl)cc2)N=C(N)N1 (centres undefined)	19.5% (active)
Cc1cccc(-n2c(O)c(C=Nc3ccccc3N)c(=O)[nH]c2=O)c1	10% (active)

Structure (SMILES)	viability
Cn1c(=O)n(C)c2cc(S(=O)(=O)N3CCCc4ccccc43)ccc21	21.1% (active)
COc1ccccc1NC(=O)c1ccc(C)s1	92.7% (inactive)
CC(C)C[C@@H](N)c1nnc(SCC(=O)c2ccc(Cl)cc2)o1	86.9% (inactive)
Cc1cc(Oc2ccccc2)nc(N2CCOCC2)n1	94.1% (inactive)
CCCCN(CC)CCNC(=O)c1[nH]c(C)c(C(C)=O)c1C	101% (inactive)
CC1CCC(N2CC(=O)N(Cc3ccc4c(c3)OCO4)C(c3ccc(F)cc3)C2=O)CC1 (centres undefined)	100% (inactive)
Cc1ccc(CCN2CC(C(=O)O)CC2=O)cc1 (centres undefined)	91.7% (inactive)
Cc1[nH]n(-c2cccc(Cl)c2)c(=O)c1-c1ccc(Cl)cc1	109% (inactive)
Cc1cc(NC(=O)CSc2nnc(-c3ccc(Cl)s3)o2)no1	96.5% (inactive)
CCOC(=O)c1cc2n(c1C)-c1ccccc1C2=O	90.3% (inactive)
COC(=O)CNC(=O)c1ccccc1F	85.2% (inactive)
O=C(CC1(O)C(=O)N(CN2CCOCC2)c2ccccc21)c1ccccc1 (centres undefined)	79.9% (inactive)
Cc1ccccc1-c1nnc(SCC(=O)NCc2ccc3c(c2)OCO3)n1C	91.1% (inactive)
Cc1cccc2cc(C#N)c(N3CCCC3)nc12	100% (inactive)
CCCNC(=S)N1CCC(NC(=O)C23CC4CC(CC(C4)C2)C3)CC1	101% (inactive)
COc1ccc(C2CC(c3ccccc3)Nc3ncnn32)cc1 (centres undefined)	90.5% (inactive)
O=C(O)[C@@H]1CCCN1c1ncnc2sc3c(c12)CCC3	86.5% (inactive)
CCn1c(SCC(=O)Nc2nc(C)cs2)nnc1C(C)NC(=O)c1ccccc1 (centres undefined)	88.1% (inactive)
COCCn1c(-c2ccc(OC)c(OC)c2)nc2ccccc21	92.7% (inactive)
Cc1cc(C(=O)OCC(=O)NCc2ccco2)c(C)n1-c1ccccc1	29.6% (active)
Cn1c(=O)c(=O)n(C)c2cc(S(=O)(=O)NCCc3ccccc3)ccc21	94.1% (inactive)
Cc1cc(C)n(-c2nc(SCC(=O)N3CCCC3)c3c4c(sc3n2)CCCC4)n1	57.6% (inactive)
Cc1ccc2nc(SC(C)C(=O)NCc3ccco3)[nH]c2c1 (centres undefined)	85.7% (inactive)
O=C(NCc1ccco1)c1cc(-c2cccnc2)nc2ccc(Cl)cc12	68.3% (inactive)
CCOc1cc(/C=N/O)cc(Br)c1OC	90.5% (inactive)

Structure (SMILES)	viability
CCN1CCN(C(c2cccnc2)c2cc(Cl)c3cccnc3c2O)CC1 (centres undefined)	102% (inactive)
CC(C)(C)C1CCc2c(sc3nc(SCC(N)=O)nc(N)c23)C1 (centres undefined)	2.44% (active)
Cc1ccc(/C=N/NC(=O)C2=NNC(c3ccccc3)(c3ccccc3)C2)c(O)c1	40.7% (inactive)
COc1ccc(OC)c(-n2cc3c(=O)n(C)c(=O)n(C)c3c2)c1	29.6% (active)
O=C(NCCC1=CCCCC1)C1CCN(Cc2cnn(-c3ccccc3)c2-n2cccc2)CC1	26% (active)
CSc1nc(N)c(C#N)c(-c2ccccc2Cl)c1C#N	21.8% (active)
CCOc1ccc2nc(NC(=O)CSc3nc4c(c(=O)n(C)c(=O)n4C)n3CC)sc2c1	14.9% (active)
CCCCOC(=O)Cn1c(=O)n(CC(=O)OCCCC)c2cc(C)ccc21	99.5% (inactive)
CCOc1ccc(Nc2oc(Cc3ccccc3)nc2C#N)cc1	78% (inactive)
COc1cccc2cc(C(C)N(CCCN3CCOCC3)C(=O)Nc3ccc(Cl)cc3)oc12 (centres undefined)	31.7% (active)
COC(=O)c1cccc(-n2[nH]nnc2=S)c1	87.1% (inactive)
CCOc1ccc(S(=O)(=O)NCC2CCCO2)cc1 (centres undefined)	97% (inactive)
Cc1cc2nc(SCCN3CCOCC3)[nH]c2cc1C	109% (inactive)
CN(C)S(=O)(=O)c1ccc(NC(=O)COC(=O)c2n[nH]c3ccccc23)cc1	78.6% (inactive)
COC(=O)c1[nH]c2ccc(Br)cc2c1NC(=O)Oc1ccccc1	80.6% (inactive)
COc1ccc(C(C#N)Nc2ccccc2C)cc1 (centres undefined)	88.9% (inactive)
CC(C)CCSc1ncnc2c1oc1nc3c(cc12)COC(C)(C)C3	68.6% (inactive)
Cc1cc(NC(=O)CSc2nc(C(C)C)nc3sc4c(c23)CCC(C)C4)no1 (centres undefined)	6.01% (active)
CC(Cc1cccs1)NC(=O)NC1CCCCC1 (centres undefined)	87% (inactive)
CCCc1[nH]nc2c1C(c1ccc(OC)c(Cn3nc(C)c(Br)c3C)c1)C(C#N)=C(N)O2 (centres undefined)	87.4% (inactive)
CC(C)C(=O)Nc1ccc2c(c1)oc1ccccc12	55.1% (inactive)
COc1cccc(OCc2cc(/C=N/NC(=O)c3nc(Cl)c(Cl)c(N)c3Cl)ccc2OC)c1	19.7% (active)
CC1CCN(C(=O)CN(c2ccc(Oc3ccccc3)cc2)S(C)(=O)=O)CC1	85% (inactive)
Cc1onc(-c2ccccc2Cl)c1C(=O)OCC(=O)c1ccccc1	97% (inactive)
CC1CCN(S(=O)(=O)c2ccc(S(=O)(=O)NCc3ccco3)cc2)CC1	75.4% (inactive)

Structure (SMILES)	viability
CC1(C)CCc2nc(SCc3ccccc3)c(C#N)cc2C1	81.4% (inactive)
COc1ccc2oc(C)c(NC(C)=O)c2c1	97.4% (inactive)
COc1ccc2c(c1)CCc1c(C(=O)N3CCc4ccccc4C3)noc1-2	94.9% (inactive)
COc1ccc2c(Cl)c(C(=O)NCc3ccco3)sc2c1	91.4% (inactive)
CCOC(=O)C1=C(C)NC(SC)=NC1c1ccccc1 (centres undefined)	83.7% (inactive)
CC(C)(C)n1nnnc1C(c1ccc(F)cc1)N1CCN(Cc2ccc3c(c2)OCO3)CC1 (centres undefined)	81.2% (inactive)
Cc1cccc2nc(CSc3nc4[nH]ncc4c(=O)n3-c3cccc(Cl)c3)cc(=O)n12	41.8% (inactive)
Cc1ccc(C)c(N2C(=O)CS/C2=N\NC(=O)c2ccccc2Cl)c1	101% (inactive)
CCC(c1nnnn1Cc1ccco1)N(CCc1ccccc1)Cc1cc2cccc(C)c2[nH]c1=O (centres undefined)	67.3% (inactive)
CCN1CCCC1Cn1cnc2c([nH]c3cc(OC)ccc32)c1=O (centres undefined)	79.9% (inactive)
O=C(Cn1cnc2c(cnn2-c2ccc(F)cc2)c1=O)NCCc1ccccc1	99.4% (inactive)
O=C(Nc1ccc(Br)cc1)c1cccc(NC(=O)C2C3CC4OC(=O)C2C4C3)c1 (centres undefined)	79.9% (inactive)
Cc1cc(C)cc(N(CC(=O)Nc2c(C)n(C)n(-c3ccccc3)c2=O)S(C)(=O)=O)c1	93.1% (inactive)
Clc1ccc(Nc2nc(-c3cccs3)cs2)nc1	31.8% (active)
O=C(Nc1ccc(-c2nnc(-c3ccccc3)o2)cc1)c1ccc(Br)o1	39.8% (active)
Cc1cccn2c(=O)c(/C=C(\C#N)S(=O)(=O)c3ccc(Cl)cc3)c(N3CCC(C(N)=O)CC3)nc12	82.2% (inactive)
CC(C)CC(N=C1NC(C)(C)Cc2ccccc21)C(=O)O (centres undefined)	108% (inactive)
CC1=CC(C)(C)Nc2ccc(OC(=O)C(Cc3ccccc3)N3C(=O)C4CCCCC4C3=O)cc21 (centres undefined)	80.3% (inactive)
COc1cc(CC(=O)NCc2cccs2)cc(OC)c1OC	106% (inactive)
O=C(N/N=C/C=C/c1ccccc1)C1CC1(c1ccccc1)c1ccccc1 (centres undefined)	98.1% (inactive)
O=C(Cc1c(O)c2ccccc2[nH]c1=O)NCc1ccccc1	101% (inactive)
c1ccc(-n2ncc3c2ncn2c(CSc4nc5ccccc5s4)nnc32)cc1	5.83% (active)
COc1ccc(-c2nn(-c3ccccc3)cc2C(=O)Nc2nccs2)cc1OC	17.2% (active)
O=C(Nc1ccc2c(c1)CCC2)c1cccc(S(=O)(=O)N2CCN(c3ccc(F)cc3)CC2)c1	79.3% (inactive)
